Screening results (PubChem)
This is a sample that favours compounds with a hit; in the whole collection about 5.2% have one here.
Tau fluor counter – Counterscreen qHTS for Inhibitors of Tau Fibril Formation, Fluorescence Polarization. tau K18 P301L Alexa594 fluorescence, heparin fibrillization. Potency, µM (titrated, usually from 57.7 µM), without a hit: top-dose activity change, negative = decrease. 0.93% of 280,000 active; also: potency is read from the fitted curve at half-maximal effect; nearly all actives have a fitted effect of over 55% in size
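Human K18 P301L tau (15 uM unlabeled plus 0.24 uM Alexa 594-labeled, final) in 100 mM sodium acetate pH 7 was mixed with compound and 20 uM heparin and incubated 6 hr at 37 C.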
Tau FP inhib – qHTS for Inhibitors of Tau Fibril Formation, Fluorescence Polarization; Microtubule-associated protein tau (Homo sapiens), P10636; K18 P301L tau heparin fibrillization, Alexa594 FP, 6 h; Potency, µM (highest dose often 57.7 µM), for the others: at the top dose activity, negative = inhibition, hits mostly inhibitors; 0.39% of 280,000 active; AID 1468, 2008; also: potency is read from the fitted curve at half-maximal effect; nearly all actives have a fitted effect of over 55% in size
Target sequence (P10636 561-689 P618L limits assumed): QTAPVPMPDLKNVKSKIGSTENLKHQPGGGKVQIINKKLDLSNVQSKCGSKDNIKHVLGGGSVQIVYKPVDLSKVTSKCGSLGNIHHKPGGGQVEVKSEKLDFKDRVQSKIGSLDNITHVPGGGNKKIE
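Read-out: fluorescence polarization of Alexa 594-labeled tau (0.24 uM), 555 nm excitation, 632 nm emission. Mixtures held 15 uM unlabeled K18 P301L, compound and 20 uM heparin, pH 7 acetate buffer, incubated 6 hr at 37 C.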
Tau fibril ThT – qHTS for Inhibitors of Tau Fibril Formation, Thioflavin T Binding. Microtubule-associated protein tau (Homo sapiens), P10636. recombinant tau K18 P301L (four-repeat tau fragment), heparin-induced fibrillization, ThT fluorescence. Potency, µM (titrated, usually from 57.4 µM), for the others: top-dose activity, negative = inhibition, most hits filed as inhibitors. 2.1% of 270,000 active; also: potency is read from the fitted curve at half-maximal effect; nearly all actives have a fitted effect of over 55% in size
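K18 P301L tau (15 uM + 0.24 uM Alexa 594-tagged), heparin 20 uM, NaOAc pH 7, 6 h 37 C; ThT 30 uM, 1 h RT, ex 450/em 510 nm.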
Sfp inh – qHTS Assay for Inhibitors of Bacillus subtilis Sfp phosphopantetheinyl transferase (PPTase). Potency, µM, for inactives: largest response in the series, negative = inhibition, usual class: inhibitors. AID 1490, 2009. 4'-phosphopantetheinyl transferase ffp (Bacillus subtilis), Q9F4F7. 3.5% of 310,000 active. Biochemical Sfp PPTase activity, qHTS;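 also: the enzyme is Sfp with the accession as filed and its product quenches rhodamine fluorescence; potency is read from the fitted curve at half-maximal effect; 0% = enzyme reaction without inhibitor and -100% = no enzyme wells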
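Fluorescence-quenching assay with 15 nM Sfp, 5 uM rhodamine-CoA and 12.5 uM BHQ-2-labelled ybbR peptide in pH 7.6 Hepes/MgCl2 buffer. Enzyme was pre-incubated with compound for 15 min at room temperature. Rate was taken from the 30-min fluorescence change (525/598 nm).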
FBPA coupling cs – qHTS Assay for Inhibitors of Fructose-1,6-bisphosphate Aldolase from Giardia Lamblia: Coupling assay counterscreen | coupling enzyme system counterscreen, AmpLite Red fluorescence | activity change, negative = inhibition, % at 58.2 µM, hits read low | 0.67% of 290,000 active | AID 2472, 2010; in the data active = activity change below about -30%
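Compounds tested against the coupling enzymes alone at 57.5 uM final; readout was AmpLite Red fluorescence (525/598 nm) after 20 min at RT.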
* marks the source's active call; other numbers are inactive results; ? = inconclusive; nt = not tested or not shown; [ ] = another dose, or the depositor's remark. Unless noted, calls follow the shape of the dose curve; as a rule, active = well fitted curve in the direction sought with a large enough effect; inconclusive = small, poorly fitted or top-dose-only effect, or another doubt; inactive = no such curve, though single readings can be large; an effect the other way counts as inactive or inconclusive. Unless noted, % is scaled to controls: 0 for no effect and ±100 for the full control effect.

SMILES	Tau fluor counter	Tau FP inhib	Tau fibril ThT	Sfp inh	FBPA coupling cs
Cc1ccc(C(=O)NCC(c2cccs2)S(=O)(=O)c2cccs2)cc1C (stereo not drawn)	-24.9%	-9.5%	-11.0%	nt	nt
CC(=O)NNC(=S)NC(=O)c1ccc(C)cc1	1.8%[2.34 µM]	4.0%[2.34 µM]	?	22.6%	4.1
Cc1ccc(CNC(=O)C2c3ccccc3C(=O)N3CCc4ccccc4C23)o1 (stereo not drawn)	-14.4%	?	?	14.1µM*	-3.4
COc1ccc(N(C)S(=O)(=O)c2cccc(C(=O)NC3CCC(C)CC3)c2)cc1 (stereo not drawn)	-22.8%	-7.4%	-15.9%	19.3%	0.4
O=S(=O)(Nc1ncccn1)c1ccc(Cl)cc1	nt	nt	nt	-15.0%	3.5
CCC(C)(C)c1ccc(Oc2cccc(C(=O)O)c2)cc1	-9.4%	2.8%	-9.4%	18.2%	17.7
COc1ccc(CN(C(=O)c2ccco2)c2ccccc2)cc1	-4.9%	0.9%	-5.4%	-0.7%	8.4
Cc1ccc(Cn2c(SCC(C)C)nc3c2c(=O)[nH]c(=O)n3C)cc1	1.9%	4.4%	5.4%	35.5µM*	0.1
O=[N+]([O-])c1ccc(Cl)c2c1C1C=CCC1C(c1ccccn1)N2 (stereo not drawn)	?	?	25.1µM*	28.2µM*	-16.4
CCn1c2ccccc2c2cc(NC(=O)CSc3nnc(-c4cccc(OC)c4)n3N)ccc21	15.8µM*[quencher]	2.0%	?	5.5%	0.1
Cc1cccc(-n2c(CCc3ccccc3)nnc2SCC(=O)c2ccccc2)c1	-15.3%	-8.5%	?	50.1µM*	-1.1
CCOC(=O)C1=C(CSc2nc3c(cc2C#N)CN(C)CC3)OC(N)=C(C#N)C1c1ccc(Cl)cc1 (stereo not drawn)	?	-16.0%	20µM*	-30.8%	0.5
Cc1cccc(NC(=O)CSCc2nc3c(nnn3Cc3ccc(F)cc3)c(=O)[nH]2)c1C	11.8%	3.1%	12.4%	-13.4%	2.6
COc1ccc(-c2[nH]c(-c3ccc(C)cc3)nc2SCC(=O)NCc2ccco2)cc1OC	?	11.1%	?	4.8%	-0.9
CCN1C(=O)CC(Sc2ccccc2C(=O)O)C1=O (stereo not drawn)	-8.6%	-1.1%	-9.8%	6.9%	-0.2
O=C(O)c1ccc(-c2nc(-c3ccc(Cl)cc3Cl)cs2)cc1	-7.7%	2.5%	-16.8%	8.9%	8.4
COc1ccc(C(=O)/C=C(\C)Nc2ccc3c(c2)OCO3)cc1	?	5.9%	12.6µM*	-29.6%	nt
CCOc1cc(NC2CS(=O)(=O)CC2O)c(OCC)cc1NC(=O)c1ccccc1 (stereo not drawn)	-8.4%	5.4%	-7.6%	13.3%	-41.0*
CCOc1ccc(OCC)c(NC(=O)C2CCCN(S(=O)(=O)c3cc(Br)cc4c3N(C(=O)CC)CC4)C2)c1 (stereo not drawn)	-7.4%	6.6%	7.9%	nt	nt
Cc1ccc(/C=N/Nc2cccc3cccnc23)c(O)c1	-7.3%	-7.1%	-8.6%	44.7µM*	-4.3
CC(C)C(=O)N(c1ccc2oc(=O)sc2c1)S(=O)(=O)c1ccccc1	-14.3%	-6.2%	?	17.8µM*	0.6
CCOc1ccc(NC(=O)CN2CCN(CC(=O)Nc3ccc(N(CC)CC)cc3)CC2)cc1	-8.5%	8.1%	-1.7%	nt	nt
CCNC(=S)NS(=O)(=O)c1ccccc1	-2.8%	-1.9%	-1.9%	79.4µM*	-1.9
COc1ccc(N/C=C2\C(=O)CCc3c2oc2cc(Cl)c(O)c(Cl)c32)cc1	?	15.9%	2.51µM*	-18.2%	6.1
CCC(C)(C)NC(=O)CN(C(=O)CCC(=O)Nc1cc(C)ccn1)c1ccc2c(c1)OCO2	-9.5%	1.0%	-14.1%	5.5%	1.1
SMILES	Tau fluor counter	Tau FP inhib	Tau fibril ThT	Sfp inh	FBPA coupling cs
O=c1c(N2CCN(c3cccc(Cl)c3)CC2)csc2ccc(Cl)cc12	-29.3%	-5.0%	8.91µM*	nt	nt
O=C(CSCc1cnn(-c2ccccc2)c1-n1cccc1)NCc1ccc(F)cc1	-11.1%	?	-14.6%	nt	nt
COC(=O)Cc1[nH]n(-c2nc3ccccc3s2)c(=O)c1C(C)=Nc1ccc(C)cc1	-3.7%	3.0%	?	56.2µM*	1.6
C=CCn1c(O)c(N=NC(=S)Nc2ccc(OC)c(Cl)c2)c2ccccc21	?	3.3%	?	1.78µM*	-4.6
O=S(=O)(Nc1cc2nc3ccccc3nc2n1Cc1ccccc1)c1ccc(Cl)cc1	14.1µM*[quencher]	?	?	56.2µM*	-55.1*
COc1ccc(CC(=O)Nc2sc3c(c2C(=O)Nc2c(C)cccc2C)CCCCC3)cc1	-2.9%	1.1%	0.5%	nt	nt
CCN(CC)S(=O)(=O)c1ccc2c(c1)N(CC(=O)N1CCN(c3ccc(Cl)cc3)CC1)C(=O)CO2	-8.9%	-1.9%	-6.6%	nt	nt
CCNc1ncc2nc(-c3ccc(F)cc3)c(=O)n(C)c2n1	nt	nt	nt	-1.0%	0.5
CCN(CC)C(=O)COc1ccc(/C(C)=N/Nc2ncc(Cl)cc2Cl)cc1	-5.4%	4.3%	?	79.4µM*	9.9
Cc1cc(C)cc(NC(=O)CSc2oc(-c3ccccc3)nc2S(=O)(=O)c2ccccc2)c1	?	?	5.6%	nt	nt
CCC(c1nnnn1CCOC)N(Cc1cc2c(C)cc(C)cc2[nH]c1=O)CC1CCCO1 (stereo not drawn)	-1.2%	1.8%	-7.1%	-10.4%	-4.8
CCn1c2ccc(Cl)cc2c2nc3ccccc3nc21	-22.6%	-10.3%	15.8µM*	-70.2%	-5.9
COCCCn1c(=O)c2ccccc2n2c(=S)[nH]nc12	nt	nt	nt	79.4µM*	4.4
CCNC(=S)N1CCN(Cc2ccc3c(c2)OCO3)CC1	1.8%	2.7%	-6.0%	11.1%	4.4
CCc1cc(C(=O)N=Nc2c(O)[nH]c3ccc([N+](=O)[O-])cc23)c2ccccc2n1	?	20.4%	15.8µM*	2.6%	2.8
Cc1nc2cc(NC(=O)N3CCN(c4ccccn4)CC3)ccc2o1	-7.4%	0.9%	-13.3%	13.4%	2.6
CCOc1ccccc1NC(=O)c1cnn2c(C(F)F)cc(-c3ccccc3)nc12	-26.9%	-4.7%	?	nt	nt
Cc1cc(C(=O)NCCC2=CCCCC2)c(C)o1	-10.6%	?	?	35.5µM*	-0.1
COc1ccc(OC)c(-n2c(CN3CCC(C(N)=O)CC3)nc3ccccc3c2=O)c1	7.7%	-0.9%	11.6%	35.5µM*	-10.9
Cc1ccc(C(=O)N(CCCN(C)C)c2nc3ccc(Cl)cc3s2)cc1C	-29.4%	-7.0%	-12.9%	56.2µM*	-0.2
O=C(c1ccc2c(c1)N(Cc1ccccc1)C(=O)c1ccccc1S2(=O)=O)N1CCN(Cc2ccccc2)CC1	-20.3%	-0.4%	-5.1%	nt	nt
CC(C)CC(=O)OCc1cc(=O)n2nc(C3CCCCC3)sc2n1	-9.4%	-10.6%	?	nt	nt
